From PubChem BioAssay AID431 (Sanford-Burnham Center for Chemical Genomics, 2006)
Among all 63,000 compounds or so, about 1,100 (1.7%) were called active. The sample holds actives, similar compounds and a random draw of the others, so the mix is not that of the screen. Potency and affinity values are given separately. Values without a mark were called inactive.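 Rule for the calls: active = compounds whose percent cytotoxicity in the single-dose primary screen, scaled between solvent and toxic-drug controls, exceeds 50; inactive = the rest.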

Test: cytotoxicity in KRAS-transformed pancreatic duct cells, primary screen, cell-based, fluorescence, HTS (AID 431);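 note: 0% = DMSO solvent wells and 100% = doxorubicin-treated wells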
Conditions: HPDE-C7K KRASV12 cells, Alamar Blue viability, 48 h; at 10 µM; hits give high values

SMILES | cytotoxicity
COc1ccc(S(=O)(=O)N(CC(=O)O)Cc2ccccc2)cc1OC | 1.8%
CC(=O)Nc1cc2c(cc1C(=O)c1ccc(C)cc1)OCCO2 | 0.7%
CCc1ccc2c(COC(=O)c3n[nH]c4ccccc34)cc(=O)oc2c1 | 17.5%
O=C(CS(=O)(=O)c1ccccc1)N1CCCCCC1 | -9.5%
Cc1cc(-c2ccccc2)c(C#N)c(SCC(N)=O)n1 | 0.4%
CCN1C(=O)C2C(c3ccc(O)c(OC)c3)NC(C)(C(=O)OC)C2C1=O (stereo unspecified) | 9.8%
CCC(c1nnnn1Cc1ccco1)N(CCc1ccccc1)Cc1cc2ccc(OC)cc2[nH]c1=O (stereo unspecified) | 50.4% (active)
COC(=O)c1cc(=O)n(Cc2ccco2)c(=Nc2ccc(F)c(Cl)c2)s1 | 26.9%
O=C1c2oc3ccc(F)cc3c(=O)c2C(c2ccc(F)cc2)N1CCCN1CCOCC1 (stereo unspecified) | -15.7%
Cc1ccc2c(c1)c(C)c(C)n2CC(O)Cn1nc(C)cc1C (stereo unspecified) | -6.3%
CC1(C)Cc2ccccc2-c2nnc(SCC(=O)Nc3ccc4c(c3)OCO4)n21 | 4.9%
CN1C(=O)CSc2ccc(NC(=O)Nc3ccccn3)cc21 | -13.1%
COc1ccc2cc(CN(Cc3ccco3)Cc3nnnn3C3CCCCC3)c(=O)[nH]c2c1 | 22.4%
CC(C)OCCCN1C(=O)c2[nH]nc(-c3ccccc3O)c2C1c1cccc(Cl)c1 (stereo unspecified) | -4.9%
O=C(CN1C(=O)COc2ccccc21)c1ccc(Cl)cc1 | -0.2%
CSc1nc2sc3c(c2c2nnnn12)CCC3 | 6.6%
Cc1ccc(S(=O)(=O)N(C)Cc2nc(-c3ccncc3)no2)cc1 | -0.7%
O=C(CN1C(=O)CCS(=O)(=O)c2ccccc21)Nc1cccc(Cl)c1 | 2.5%
Cc1cc(-c2cc(-c3ccc(Cl)cc3)nc(N)c2C#N)co1 | 92% (active)
N#Cc1cc2c(nc1SCC(=O)Nc1sc3c(c1C#N)CCC3)CCCCC2 | 23%
CCCCn1c(SCC(=O)NCc2ccco2)nnc1-c1ccoc1C | -26.4%
Cc1c(NC(=O)c2ccccc2N)cccc1C(=O)O | 6.3%
CCCCOC(=O)c1[nH]c2c(c1C)C(=O)CC(c1cc(OC)c(OC)c(OC)c1)C2 (stereo unspecified) | 4.1%

SMILES | cytotoxicity
COc1cc2c(cc1OC)CN(C(=O)CSc1nnc3scc(-c4ccccc4)n13)CC2 | 1.3%
N#Cc1c(N2CCCC2)nc(N)c2c(N)nc(N3CCCC3)cc12 | -2.8%
Cc1ccc(CN(Cc2cccnc2)C(=O)CN2C(=O)COc3ccccc32)o1 | -12.5%
O=C(c1cc(-c2cccs2)on1)N1CCOCC1 | 2.8%
Clc1ccc(-c2noc(CN3CCCC3)n2)cc1 | -4.3%
CCOc1ccc(C2C=C(c3ccc(C)cc3)Nc3nnnn32)cc1 (stereo unspecified) | -11%
CC(C)c1nnc(NC(=O)c2c(O)c3cccc4c3n(c2=O)CCC4)s1 | 49.4%
COc1ccccc1-c1nnc2n1N=C(c1ccc(O)c(O)c1)CS2 | 54.8% (active)
CCCC(=O)NCCCCNC(=O)CCC | -12.2%
C=CCn1c2ccccc2c2nnc(SCCCn3c(=O)[nH]c4ccccc43)nc21 | 68.6% (active)
COc1ccc(OC)c(S(=O)(=O)NCc2cn3c(C)csc3n2)c1 | -5.8%
CCCc1ccc(OCC(=O)O)cc1 | 2.3%
OCCN1CCN(C(c2cccs2)c2ccc3cccnc3c2O)CC1 (stereo unspecified) | 83.8% (active)
CCn1c(-c2ccco2)nc2ccccc21 | 5.1%
CN1C(=O)/C(=C2/C=CC=CN2C)OC1=S | -24.5%
C/C=C(/C(=C/C)c1ccc(O)cc1)c1ccc(O)cc1 | 111% (active)
Cn1c(N2CCCC2)nc2c1c(=O)n(Cc1ccc(Cl)cc1)c(=O)n2C | 26.3%
CCc1ccc(CCC(=O)Nc2sc3c(c2C#N)CCCC3)o1 | 73.8% (active)
COc1ccc(CNC(=O)C2CCCN2S(=O)(=O)c2ccc(S(=O)(=O)N(C)C)cc2)cc1 (stereo unspecified) | -14.8%
CCc1ccc2oc(-c3cccc(NC(=O)c4cccnc4)c3)nc2c1 | 10.6%
O=C(c1ccncc1)c1ccc(Br)cc1 | 1.4%
CN1CCN(S(=O)(=O)c2ccc(NC(=O)c3ccc(Br)o3)cc2)CC1 | -14.1%
CCCCn1c(NC(=O)c2ccccc2)c(C#N)c2nc3ccccc3nc21 | 112% (active)

SMILES | cytotoxicity
Clc1ccccc1CNc1ncnc2nc[nH]c12 | -10.1%
COc1cc(Nc2cc(C)nc3nc(C)nn23)cc(OC)c1OC | -6%
CC[C@]1(O)CC2CN(CCc3c([nH]c4ccccc34)[C@@](C(=O)OC)(c3cc4c(cc3OC)N(C=O)[C@H]3[C@@](O)(C(=O)OC)[C@H](OC(C)=O)[C@]5(CC)C=CCN6CC[C@]43[C@@H]65)C2)C1 (stereo partly specified) | 72.5% (active)
COc1ccccc1NC(=O)c1ccc(Cl)c(S(=O)(=O)N2CCOCC2)c1 | -3.3%
COc1ccc(C(=O)OC(C)CN2CCOCC2)cc1OC (stereo unspecified) | -10%
COc1ccc(N2CCN(C(=O)c3ccc4c(c3)OCO4)CC2)cc1 | 17%
Cc1sc2nc(SCC(=O)c3cc(C)n(CC4CCCO4)c3C)n(C(C)C)c(=O)c2c1C (stereo unspecified) | 22.2%
Cn1nnnc1Sc1ncnc2scc(-c3ccccc3)c12 | 11.1%
CCCCn1cnc2sc3c(c2c1=N)CCCC3 | -7.6%
O=C(c1cc(Cl)ccc1Cl)N1CCN(c2ccccn2)CC1 | 1.5%
O=C(Nc1nc(-c2cccs2)c(-c2ccccc2)s1)c1ccco1 | 58.9% (active)
COc1cccc(C(=O)/C=C/Nc2cc(C)ccc2O)c1 | 69.1% (active)
O=C1CC(O)(C(F)(F)F)Oc2c1ccc1ccccc21 (stereo unspecified) | 88.6% (active)
O=C(CN1CCN(c2ccccc2)CC1)Nc1cccc(C(F)(F)F)c1 | 4.9%
COc1ccc(S(=O)(=O)Cc2ccc(C(=O)N3CCN(c4cccc(C)c4C)CC3)o2)cc1 | 48.2%
COc1ccc(Br)cc1-c1nc(C)c(C(C)=O)n1O | 9.6%
CCc1[nH]nc2c1C(C(C)C)C(C#N)=C(N)O2 (stereo unspecified) | -20.8%
CCC(=O)c1ccc(O)cc1 | -12%
CSc1nnc(-c2nnc(SC)n2-c2ccccc2)n1-c1ccccc1 | -8.3%
COc1cc2nc(N3CCN(C(=O)c4ccco4)CC3)nc(N)c2cc1OC | 90.2% (active)
O=C(c1ccco1)N1CCN(C(=O)c2cccn3c(=O)c4c5c(sc4nc23)CCCC5)CC1 | -9.7%
CCC(C)(C(=O)NC1CCCCC1)N(CC1CCCO1)C(=O)c1ccccn1 (stereo unspecified) | -5.6%
Cc1[nH]nc2c1C(C(C)C)C(C#N)=C(N)O2 (stereo unspecified) | 7.9%

SMILES | cytotoxicity
Cc1ccc(NC(=O)c2cnn(-c3ccccc3)c2NC(=O)c2ccco2)cc1C | -1.9%
CSc1nc(N2CCN(CCO)CC2)c2sc3nc(-c4ccco4)c4c(c3c2n1)CCC4 | 4.4%
O=C(Cn1nnc(-c2ccccc2F)n1)Nc1ccc(S(=O)(=O)NC2CCCC2)cc1 | -26.3%
CC1CCc2cc(F)ccc2N1C(=O)CCC(=O)O (stereo unspecified) | -12.5%
CCOC(=O)c1ccccc1NC(=O)c1cccs1 | -12.9%
Cc1c(C(=O)NCc2ccoc2)oc2ccc3c(c12)C(=O)CC(C)(C)O3 | 36.4%
Cc1c(C(=O)O)[nH]c2c1C(=O)CC(c1ccccc1)C2 (stereo unspecified) | -8.9%
Nc1c(C(=O)N2CCCCC2)sc(=S)n1-c1ccccc1 | -4.9%
Nc1nncn1C(=O)CCc1ccccc1 | 4%
C/C(CC1(O)/C(=N/O)CCc2nonc21)=N\O (stereo unspecified) | -0.9%
CCOc1ccc(C(=O)Nc2c3c(nn2-c2cccc(C)c2C)CS(=O)C3)cc1 (stereo unspecified) | -6.5%
CC1CCN(Cc2ccc(NC(=O)CC3Oc4ccccc4NC3=O)cc2)CC1 (stereo unspecified) | 0.1%
Cc1cc2nc(NC3=NCN(Cc4cccnc4)CN3)nc(C)c2cc1C | 53.3% (active)
CC1CCCC(C)N1C(=O)Cn1c(SCC(=O)Nc2ccc3c(c2)OCO3)nc2ccccc21 (stereo unspecified) | 8.4%
Oc1ccccc1-c1nc(NCc2ccco2)c2ccccc2n1 | 5.3%
CCc1ccccc1NC(=O)C(CC)Sc1nc2cc3c(cc2c(=O)n1Cc1ccco1)OCO3 (stereo unspecified) | 10.9%
CCOc1ccc(NS(=O)(=O)c2ccc(NS(C)(=O)=O)cc2)cc1 | -17%
COc1ccccc1CN(Cc1ccco1)S(=O)(=O)c1ccc(-n2cnnn2)c(OC)c1 | 20.8%
COc1ccc(N2CCN(C(=O)c3ccc(-n4nc(C)cc4C)cc3)CC2)cc1 | 2.6%
Cc1ccc(C2(C(F)(F)F)NC(=O)N3CCCN=C3S2)cc1 (stereo unspecified) | -10.2%
CCCCn1c(NC(=O)c2ccccc2Cl)c(C#N)c2nc3ccccc3nc21 | 35.8%
Cc1ccccc1C(=O)N1CCN(c2ccc(NC(=O)c3ccco3)cc2Cl)CC1 | 14.5%
